Values joined by “and” are separate entries in the source; they are usually repeats but may differ in a detail not shown here. Equal entries are not always repeated. Results filed as inconclusive are left out. Active and inactive are the calls of the source. Unless noted, calls follow the shape of the dose curve; as a rule, active = well fitted curve in the direction sought with a large enough effect in the repeat runs; inconclusive = weak or mixed curves; inactive = no such curve, though single readings can be large; an effect the other way counts as inactive or inconclusive.
How the values were obtained:
[1] = qHTS assay for small molecule agonists of the p53 signaling pathway (AID 651631; calls by dose curve; also: nearly all actives have a fitted effect of over 15% in size; also: potency is read from the fitted curve at half-maximal effect)
Procedure, shortened: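 Beta-lactamase reporter activity under p53 response elements was quantified in HCT-116 cells by FRET fluorescence, following 16 h incubation with test compounds at 37 °C and 2 h substrate development at room temperature.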

[2] = qHTS assay for small molecules that induce genotoxicity in human embryonic kidney cells expressing luciferase-tagged ATAD5 (AID 651632); also: nearly all actives have a fitted effect of over 15% in size; also: potency is read from the fitted curve at half-maximal effect
Procedure, shortened: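 Genotoxicity read-out via ATAD5-luciferase: HEK293T cells, 16 hr compound incubation at 37C, Amplite detection.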

[3] = qHTS assay for small molecules that induce genotoxicity in human embryonic kidney cells expressing luciferase-tagged ATAD5 - cell viability (AID 651634; calls by dose curve; also: nearly all actives have a fitted effect of over 25% in size; also: potency is read from the fitted curve at half-maximal effect)
Procedure, shortened: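 Live-cell protease activity (CellTiter-Fluor, fluorescence) indicates viability. HEK293T cells with luciferase-tagged ATAD5; 15.5 hr compound treatment at 37C.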

[4] = qHTS assay for small molecule disruptors of the mitochondrial membrane potential - cell viability (AID 720634; calls by dose curve;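 also: human HepG2 liver cancer cells; series mostly up to about 83 µM; nearly all actives have a fitted effect of over 20% in size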)
Procedure, shortened: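 Human hepatoma HepG2 cells were treated for 1 hr with test chemicals, then given m-MPI dye and CellTiter-Glo. Cell viability reflects luminescence proportional to cellular ATP.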

[5] = qHTS assay to test for compound auto fluorescence at 590 nm (red) in HepG2 cells (AID 720674)
Procedure, shortened: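 We screened compounds on adherent HepG2 cells, incubating them for an hour at 37 C in 5% CO2 before reading emission at 590 nm under 540 nm excitation; values reflect equivalence to Rose Bengal sodium fluorescence.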

[6] = qHTS assay to test for compound auto fluorescence at 535 nm (green) in HepG2 cells (AID 720675)
[7] = qHTS assay to test for compound auto fluorescence at 460 nm (blue) in HEK293 cells (AID 720678)
Procedure, shortened: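 Cells were seeded and left to adhere for 4-5 hr at 37C. Compounds were then pin-transferred. After an overnight incubation at 37C under 5% CO2, intrinsic fluorescence at 405/460 nm was measured and referenced to triamterene.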

[8] = qHTS assay to test for compound auto fluorescence at 590 nm (red) in HEK293 cells (AID 720679)
Procedure, shortened: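 Each well held 2,000 HEK293 cells in medium containing 10% dialyzed FBS. Following 4-5 hr attachment at 37C, 23 nL test compound or DMSO was added; plates sat overnight, and red fluorescence (540/590nm) was recorded.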

[9] = qHTS assay to test for compound auto fluorescence at 535 nm (green) in HEK293 cells (AID 720680)
[10] = qHTS assay to test for compound auto fluorescence at 460 nm (blue) in HEK293 cell free culture (AID 720681)
Procedure, shortened: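 Blue fluorescence (Ex 405/Em 460 nm, triamterene-equivalent) was read immediately after pin transfer of compound or DMSO into medium (DMEM, 10% FBS) without cells.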

[11] = qHTS assay to test for compound auto fluorescence at 535 nm (green) in HEK293 cell free culture (AID 720682)
Procedure, shortened: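 Each library compound, or DMSO control, is added by pintool to medium alone, comprising DMEM and 10% FBS. Emission at 535 nm following 485 nm excitation is quantified against fluorescein.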

[12] = qHTS assay to test for compound auto fluorescence at 590 nm (red) in HEK293 cell free culture (AID 720683)
Procedure, shortened: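 Red-channel autofluorescence of compounds in culture medium (DMEM, 10% FBS), no cells, measured at 540/590 nm. Rose Bengal sodium is the reference fluorophore for equivalence.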

[13] = qHTS assay to test for compound auto fluorescence at 590 nm (red) in HepG2 cell free culture (AID 720684)
Procedure, shortened: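 Steps: dispense MEM/10% FBS medium, no cells; pin compound or DMSO vehicle; read red channel, Ex/Em 540/590 nm. Output given as Rose Bengal sodium equivalents.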

[14] = qHTS assay to test for compound auto fluorescence at 535 nm (green) in HepG2 cell free culture (AID 720686)
[15] = qHTS assay for small molecule disruptors of the mitochondrial membrane potential (AID 720635)
Procedure, shortened: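 Mitochondrial membrane potential tracked with Mito-MPS dye, red aggregates (ex 540/em 590 nm) against green monomers (ex 490/em 535 nm). Compound treatment 1 hr at 37C, dye 30 min in HepG2.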

[16] = qHTS assay to test for compound auto fluorescence at 460 nm (blue) in HepG2 cell free culture (AID 720685)
Procedure, shortened: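 Compound (23 nL) or DMSO pinned into cell-free MEM with 10% FBS; blue fluorescence read at 405/460 nm excitation/emission, expressed as auto-fluorescence equivalency to triamterene.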

[17] = qHTS assay to test for compound auto fluorescence at 460 nm (blue) in HepG2 cells (AID 720687)
Procedure, shortened: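 Blue-channel autofluorescence (Ex/Em 405/460 nm, triamterene-equivalent) was measured after 1 hr compound exposure at 37 C, 5% CO2. Cells were HepG2, plated overnight at 37 C in MEM plus 10% FBS.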

[18] = molecular target: Glucocorticoid receptor (Homo sapiens) (UniProt P04150); assay: qHTS assay to identify small molecule agonists of the glucocorticoid receptor (GR) signaling pathway (AID 720691; active = well fitted activation curve with a large enough effect in the signal ratio in the repeat runs, not every such curve was filed as active; the % refers to the signal ratio)
Procedure, shortened: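 Beta-lactamase reporter activity, read as fluorescence intensity, was measured in GR-bla HeLa cells exposed to compounds for 18 h at 37 C and then loaded with LiveBLAzer B/G FRET substrate for 2 h at room temperature.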

[19] = molecular target: Glucocorticoid receptor (Homo sapiens) (UniProt P04150); assay: qHTS assay to identify small molecule antagonists of the glucocorticoid receptor (GR) signaling pathway (AID 720692; active = well fitted inhibition curve with a large enough effect in the signal ratio in the repeat runs, not every such curve was filed as active; the % refers to the signal ratio)
Procedure, shortened: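 Fluorescence from cleaved LiveBLAzer B/G FRET substrate reports GRE-driven beta-lactamase in HeLa cells; compounds are tested against 5 nM dexamethasone (final) over 18 h at 37 C, substrate incubation 2 h at room temperature.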

[20] = qHTS assay for small molecule agonists of the p53 signaling pathway - cell viability (AID 651633; calls by dose curve;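 also: p53RE-bla HCT reporter cells with a stable beta-lactamase p53 reporter; series mostly up to about 83 µM; nearly all actives have a fitted effect of over 30% in size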)
Procedure, shortened: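 Viability counter-read: CellTiter-Glo luminescence (30 min, room temperature) in the same p53RE-bla plates. These plates had been exposed to compounds for 16 h at 37 C.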

Measured: Potency

Glucocorticoid receptor (Homo sapiens), sequence (P04150 whole entry, looked up): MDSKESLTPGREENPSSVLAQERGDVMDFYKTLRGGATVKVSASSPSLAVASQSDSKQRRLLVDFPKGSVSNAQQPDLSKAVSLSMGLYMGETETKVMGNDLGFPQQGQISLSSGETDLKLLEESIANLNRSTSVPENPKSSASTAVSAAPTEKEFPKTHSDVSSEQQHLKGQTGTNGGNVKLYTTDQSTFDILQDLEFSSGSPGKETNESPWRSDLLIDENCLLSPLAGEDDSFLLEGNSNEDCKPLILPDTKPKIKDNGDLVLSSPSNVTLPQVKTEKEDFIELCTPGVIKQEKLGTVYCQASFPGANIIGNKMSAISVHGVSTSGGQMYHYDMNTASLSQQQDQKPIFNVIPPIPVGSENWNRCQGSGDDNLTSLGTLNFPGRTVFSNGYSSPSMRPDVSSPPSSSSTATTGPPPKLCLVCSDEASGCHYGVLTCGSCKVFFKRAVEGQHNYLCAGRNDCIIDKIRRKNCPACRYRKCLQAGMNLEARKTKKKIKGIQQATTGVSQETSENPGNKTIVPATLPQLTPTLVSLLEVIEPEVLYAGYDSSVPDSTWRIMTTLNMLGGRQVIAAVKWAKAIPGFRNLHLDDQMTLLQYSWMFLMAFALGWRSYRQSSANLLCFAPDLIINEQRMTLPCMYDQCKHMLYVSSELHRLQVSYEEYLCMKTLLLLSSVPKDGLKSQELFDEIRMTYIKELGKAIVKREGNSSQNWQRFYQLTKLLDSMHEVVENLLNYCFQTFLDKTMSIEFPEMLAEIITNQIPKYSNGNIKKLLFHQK

CCCC(=O)OCc1ccccc1
not listed: [15] | [16] | [17] | [18] | [19] | [20]
inactive: all other assays above

CCCC1CCCC(=O)O1 (configuration not stated)
not listed: [5] | [20]
inactive: all other assays above

CCCOC(C)=O
not listed: [15] | [18] | [20]
inactive: all other assays above

CC(C)CCCCCCCOC(=O)c1ccc(C(=O)OCCCCCCCC(C)C)c(C(=O)OCCCCCCCC(C)C)c1
not listed: [19] | [20]
inactive: all other assays above

CC(C)C[C@H](NC(=O)[C@H](Cc1ccccc1)NC(=O)c1cnccn1)B(O)O
active: [1] 15 nM and 9.4 nM | [2] 21.1 nM and 18.8 nM | [3] 376 nM and 94.4 nM
not listed: [17] | [19] | [20]
inactive: all other assays above

CCOC(=O)CC(O)(CC(=O)OCC)C(=O)OCC
not listed: [4] | [15] | [18] | [20]
inactive: all other assays above

Cc1ccc(S(=O)(=O)NC(=O)NC2CCCC2)cc1
not listed: [20]
inactive: all other assays above

C=C[Si](OCC)(OCC)OCC
not listed: [2] | [15]
inactive: all other assays above

C/C=C1\[C@H]2C=C(C)C[C@]1(N)c1ccc(=O)[nH]c1C2
not listed: [3] | [15] | [18] | [20]
inactive: all other assays above

NCCOCCOCCN
not listed: [7] | [15] | [19] | [20]
inactive: all other assays above

CCCCCCCCOCCCN
not listed: [4] | [15] | [16] | [17] | [19] | [20]
inactive: all other assays above

CC(CCl)OC(C)CCl (configuration not stated)
not listed: [18] | [20]
inactive: all other assays above

Cc1ccc(NC=O)c(C)c1
not listed: [1] | [15]
inactive: all other assays above

COC(=O)c1cc(Cl)ccc1[N+](=O)[O-]
not listed: [1] | [5] | [19]
inactive: all other assays above

CC(C)CC(C)(C)C
not listed: [1] | [7] | [18] | [19]
inactive: all other assays above

From PubChem BioAssay (Tox21)
